Compound activity (PubChem)
Hits are enriched below; roughly 2.8% of the tested compounds scored in any of these assays.
HepG2 viability = HepG2 cytotoxicity, counter-screen for TGF-b inhibitors; 410,000 tested, 0.76% active; HepG2 CAGA-GFP viability, ATP luminescence, 18 h; Potency, µM (series often up to 46.1 µM), without a hit: top-dose activity change, negative = cytotoxicity, actives largely listed as cytotoxic; AID 588856
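HepG2 CAGA-GFP cells (1000/well, DMEM with 1% FBS) received compound, then TGF-beta at 500 pg/mL final, and were incubated 18 hours at 37 degrees C. Viability was read by CellTiter-Glo luminescence. Media-only wells were set as complete cell-killing and DMSO as no toxicity.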
ATXN2 expr inh = reduces ATXN2 reporter expression in HEK-293 cells | 360,000 tested, 0.72% active | Potency, µM (highest dose often 57 µM), for the others: at the top dose activity change, negative = inhibition, usual class: inhibitors | HEK-293 ATXN2-luciferase reporter, luminescence, 24 h | AID 1745845; further: on the % scale 0 is the no-effect control and ±100 the full control effect; nearly all actives have a fitted effect of over 55% in size
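ATXN2-luciferase reporter cells (luciferase flanked by upstream and downstream ATXN2 gene portions) were treated 24 h at 37 °C with compounds at up to 57 uM. SteadyGlo luminescence gave expression; GF-AFC fluorescence gave viability.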
HTT ATP protect = cytoprotection in Huntington HTT-Q103 PC12 cell model; PC12 HTT-Q103 induced, cytoprotection, ATP luminescence, 40 h; Potency, µM (series often up to 56.4 µM), for inactives: cytoprotection (ATP increase), usual class: activators; 230,000 tested, 0.14% active; further: % of control where 0% means no effect; nearly all actives have a fitted effect of over 45% in size
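Huntington model: PC12 line, ecdysone-inducible HTTQ103 exon1–GFP, tebufenozide 100 nM. Test articles in a dose series. Endpoint luminescence from cellular ATP.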
TGFb inhibitor = inhibitors of TGF-b signaling; HepG2 CAGA-GFP TGF-b/SMAD3 reporter, GFP fluorescence, 18 h; TGF-beta stimulated, 500 pg/mL final; Potency, µM (series often up to 46.1 µM), without a hit: top-dose activity, negative = inhibition, actives largely listed as inhibitors; 410,000 tested, 1.2% active; AID 588855; further: on the % scale 0 is the no-effect control and ±100 the full control effect; nearly all actives have a fitted effect of over 65% in size
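Inhibition was scored as loss of TGF-beta-induced (500 pg/mL final, 18 hours, 37 degrees C) GFP in HEPG2 cells carrying a CAGA-GFP reporter, in DMEM with 1% FBS. Well GFP was summed per cell; Activity was normalised to unstimulated and stimulated DMSO wells, then concentration-response fitting.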
HTT aggregate = reduces HttQ103-GFP aggregates in PC12 cells. AID 1688. 220,000 tested, 1.1% active. Potency, µM (titrated, usually from 46.1 µM), for the others: at the top dose activity change, negative = inhibition, hits mostly inhibitors. PC12 HttQ103-GFP aggregates, Acumen cytometry, 40 h; further: on the % scale 0 is the no-effect control and ±100 the full control effect; nearly all actives have a fitted effect of over 60% in size
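Steps: seed 1500 PC12 HTTQ103-GFP cells/well; add tebufenozide, 100 nM final; add compound titration; add ATPLite reagent; quantify GFP aggregates by laser scanning cytometry.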
S2 tox = viability counter-screen for ATXN expression inhibitors; Potency, µM (highest dose often 56.7 µM), most hits filed as cytotoxic; S2 cells (HEK-293 line with an ATXN2-luciferase reporter) viability, CellTiter-Fluor protease fluorescence, 24 h; 400,000 tested, 0.49% active; further: nearly all actives have a fitted effect of over 40% in size
* marks the source's active call; other numbers are inactive results; i = inactive; u = inconclusive; x = no result shown; [ ] = another dose, or the depositor's remark. The call rests on the fitted dose curve; in most records, active means well fitted curve in the direction sought with a large enough effect; inconclusive means small, poorly fitted or top-dose-only effect, or another doubt; inactive means no such curve, though single readings can be large; an effect the other way counts as inactive or inconclusive. Potency means the concentration at half of the fitted maximal effect.

SMILES	HepG2 viability	ATXN2 expr inh	HTT ATP protect	TGFb inhibitor	HTT aggregate	S2 tox
c1coc(-c2ccccc2CN2CCOc3ccc(CN4CCOCC4)cc3C2)c1	x	x	x	x	x	i
CCOC(=O)CSc1nc2cc(OC)c(OC)cc2cc1C#N	4.0%	x	x	6.2%	x	x
COc1ccc(C)cc1Nc1n[n+](-c2ccccc2)c(-c2c(OC)ccc3ccccc23)s1	-61.5%	u	x	u	x	x
COc1cc(NS(=O)(=O)c2ccc(C(=O)O)cc2)c2nc(C)ccc2c1	-14.9%	x	x	-15.9%	x	x
C=C(C(=O)O)[C@@H]1CC[C@@]2(C)CCC[C@](C)(O)[C@@H]2C1	x	x	-21.0%	x	x	x
O=C(CCCn1cnc([N+](=O)[O-])n1)Nc1cc(Cl)ccc1O	-6.1%	0.9%	-7.0%	1.4%	17.2%	i
O=C(NCc1ccccn1)c1ccc(-c2ccccc2)cc1	-11.2%	66.8%	-1.4%[10 µM]	4.1%	-1.4%[9.22 µM]	i
CCC[N+](C)(C)c1ccc(/C=C/c2ccnc3ccccc23)cc1	-50.1%	x	x	2µM*	x	x
CN1C/C(=C/c2ccncc2)C(=O)/C(=C/c2ccncc2)C1	-3.9%	4.5%	x	1.2%	x	i
CCSc1ncc(Cl)c(C(=O)Nc2ccc(S(=O)(=O)N3CCCCC3CC)cc2)n1 (stereo unspecified)	-17.1%	-9.4%	x	-17.8%	x	i
COc1ccc(/C(C)=N/NC2=NCCN2)cc1Cl	-22.7%	-28.8%	x	0.6%	x	u
Cc1ncc2c(c1CNC(=O)/C=C/c1cccs1)CCN(C(=O)C1CC(=O)OC13CCCCC3)C2 (stereo unspecified)	x	x	x	x	x	i
O=C(N/N=C/c1c(O)ccc2ccccc12)C(=O)N1CCCC1	-0.1%	x	x	-0.5%	x	i
O=C(c1ccccc1F)N1CCN(c2ccc([N+](=O)[O-])c3cccnc23)CC1	-2.8%	-17.4%	-11.4%[10 µM]	15.8%	-10.9%[9.22 µM]	i
CC1=C/C(=N\OS(=O)(=O)c2ccccc2)C(C)=CC1=O	11.2µM*	22.4µM*	-92.9%	10µM*	9.7%[9.22 µM]	20µM*
COc1ccc(OC)c(S(=O)(=O)Nc2ccc(O)c3ccccc23)c1	-87.4%	u	-26.5%[10 µM]	u	17.8µM*	x
O=C1CN=C(Nc2ccccc2Cl)N1c1ccccc1	3.8%	8.8%	-83.1%[10 µM]	0.0%	2.82µM*	i
COc1cc(/C=N/Nc2nncn2/N=C/c2ccc(O)c(OC)c2)ccc1O	10µM*	-18.8%	-80.1%[10 µM]	4.2%	6.7%	i
O=C(N/N=C/c1ccccc1O)NC12CC3CC(CC(C3)C1)C2	-128.3%	20.7%	x	11.2µM*	x	i
Cc1cc(Br)cn2c(Cc3ccsc3)c(-c3ccco3)nc12	15.8µM*	u	x	6.31µM*	x	u
O=C(Nc1cccc(Nc2ccccc2)c1)c1cnn2c1NC(=C1CC1)C=C2C(F)F	-12.8%	x	x	9.6%	x	x
CCN1CCN(c2ccc(S(=O)(=O)N3CCOCC3)cc2NC(=O)C2CCC(C(C)(C)C)CC2)CC1 (stereo unspecified)	20µM*	x	x	u	x	i
O=C(OCc1cn([C@H]2CN(CC3CCCCC3)[C@@H](c3ccc(Cl)cc3)C[C@@H]2O)nn1)c1ccccc1	12.6µM*	u	x	17.8µM*	x	x
COc1ccc(NC(=O)c2cc([N+](=O)[O-])ccc2O)cc1	10µM*	x	-80.2%[10 µM]	11.2µM*	-6.4%[9.22 µM]	u
COc1ccc(-c2nc3ccc(C)cn3c2Cc2ccccc2)cc1OC	-42.9%	u	x	u	x	28.2µM*
O=C(Cc1ccc(OCCCCc2ccccc2)cc1)NO	-18.0%	x	x	4.4%	x	x
